Test results as given in PubChem BioAssay (Tox21).
Results filed as inconclusive are left out. A call without a number means that no potency is given here. A number with no mark means an inactive call. The source made the active and inactive calls. Calls come from the whole dose curve; as a rule, active = well fitted cell-killing curve with a large enough effect in the repeat runs; inconclusive = weak or mixed curves, or effect the other way; inactive = flat fitted curve, though single readings scatter.

Experiments:
[1] = cAMP Responsive Elements (CRE) small molecule antagonists, cell-based qHTS assay: qHTS cell viability counter screen (AID 2060913); note: nearly all actives have a fitted effect of over 40% in size
How it was run: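 HEK293T CRE-bla, 2,000 cells/well, 18 h preincubation; cpd in DMSO + NKH477 0.25 uM final, 3 h 37 C/5% CO2; LiveBLAzer 2 h RT, then CellTiter-Glo 30 min RT, luminescence.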

[2] = cAMP Responsive Elements (CRE) small molecule agonists, cell-based qHTS assay: qHTS cell viability counter screen (AID 2060914);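 note: viability read after 3 h of compound exposure; nearly all actives have a fitted effect of over 50% in size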
How it was run: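 CRE-bla HEK293T cells in 10% dialyzed FBS medium were exposed to compounds for 3 h at 37C after 18 h plating. CellTiter-Glo was then added in the same wells, and luminescence was read after 30 min at room temperature.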
Potency is the fitted concentration of half-maximal effect.

Row | SMILES | Potency [1] | Potency [2]
1 | CC(=O)O | inactive | inactive
2 | c1ccc2c(c1)cc1ccc3cccc4ccc2c1c34 | inactive | inactive
3 | O=C(Cl)C(Cl)(Cl)Cl | inactive | inactive
4 | COc1ccc(C(O)(c2cncnc2)C2CC2)cc1 (stereo not given) | inactive | inactive
5 | CCC(=O)C(CCN(C)C)(c1ccccc1)c1ccccc1 | inactive | inactive
6 | c1ccc2c(c1)Nc1ccccc1S2 | inactive | inactive
7 | CC1NCCOC1c1ccccc1 (stereo not given) | inactive | inactive
8 | O=C(O)CC(Cl)C(=O)O (stereo not given) | inactive | inactive
9 | Oc1ccc(Cc2ccc(O)cc2)cc1 | inactive | inactive
10 | O=S(=O)(C(Cl)(Cl)Cl)C(Cl)(Cl)Cl | inactive | inactive
11 | CC(NC(C)(C)C)C(=O)c1cccc(Cl)c1 (stereo not given) | inactive | inactive
12 | O=[N+]([O-])c1ccc([As](=O)(O)O)cc1 | inactive | inactive
13 | c1ccc2c(c1)Oc1ccccc1O2 | inactive | inactive
14 | ClC(Cl)=C(Cl)Cl | inactive | inactive
15 | C[N+](C)(C)CCOC(=O)C(O)(c1ccccc1)c1ccccc1 | inactive | inactive
16 | N#Cc1ccccc1Cl | inactive | inactive
17 | O=C(N/N=C/c1ccc([N+](=O)[O-])o1)c1cc([N+](=O)[O-])cc([N+](=O)[O-])c1O | inactive | inactive
18 | CC(C)CCCCCCOC(=O)c1ccccc1C(=O)OCCCCCCC(C)C | inactive | inactive
19 | CSCCCN=C=S | inactive | inactive
20 | C=CCc1ccc(OC(=O)Cc2ccccc2)c(OC)c1 | inactive | inactive

Row | SMILES | Potency [1] | Potency [2]
21 | C#CC(O)(C=CCl)CC (stereo not given) | inactive | inactive
22 | Cc1c([N+](=O)[O-])c(C)c([N+](=O)[O-])c(C(C)(C)C)c1[N+](=O)[O-] | inactive | inactive
23 | C=CC(=O)OCC | inactive | inactive
24 | CC(C)C(C)(N)C#N (stereo not given) | inactive | inactive
25 | CS(=O)(=O)NC(=O)c1cc(Oc2ccc(C(F)(F)F)cc2Cl)ccc1[N+](=O)[O-] | inactive | inactive
26 | C=CCc1cc(OC)c2c(c1)OCO2 | inactive | inactive
27 | O=[N+]([O-])c1cc(C(F)(F)F)c(Cl)c([N+](=O)[O-])c1Nc1ncc(C(F)(F)F)cc1Cl | 30.6 µM (active) | 77 µM (active)
28 | Clc1ccc(C(Cl)(Cl)Cl)c(Cl)c1 | inactive | inactive
29 | CC(C)(c1ccc(O)c(-c2ccccc2)c1)c1ccc(O)c(-c2ccccc2)c1 | 61.1 µM (active) | 61.1 µM (active)
30 | O.O.O.O=C([O-])[C@H]([O-])[C@@H]([O-])C(=O)[O-].O=C([O-])[C@H]([O-])[C@@H]([O-])C(=O)[O-].[K+].[K+].[Sb+3].[Sb+3] | inactive | inactive
31 | [As]#[In] | inactive | 2.17 µM (active)
32 | OC(O)C(Cl)(Cl)Cl | inactive | inactive
33 | CCN(CC)CCc1c[nH]c2ccccc12 | inactive | inactive
34 | CCC[CH2][Sn]([CH2]CCC)([CH2]CCC)[O]C(=O)c1ccccc1 | 5.7 µM (active) | 5.45 µM (active)
35 | CC(C)(C)C(O)(CCc1ccc(Cl)cc1)Cn1cncn1 (stereo not given) | inactive | inactive
36 | CCCCOC(=O)COC(=O)c1ccccc1C(=O)OCCCC | inactive | inactive
37 | CCO/N=C(\CC)C1=C(O)CC(c2c(C)cc(C)cc2C)CC1=O (stereo not given) | inactive | inactive
38 | CCn1cc[n+](C)c1 | inactive | inactive
39 | C=CCBr | inactive | inactive
40 | CNC(=O)CSP(=O)(OC)OC | inactive | inactive

Row | SMILES | Potency [1] | Potency [2]
41 | O=C1OC(CCN2CCCCC2)OC1(c1ccccc1)c1ccccc1 (stereo not given) | inactive | inactive
42 | O=c1[nH]c(=O)n(Cl)c(=O)n1Cl | inactive | inactive
43 | CCN(CC)c1nc(C)cc(OP(=S)(OC)OC)n1 | inactive | inactive
44 | CC(=O)[O-].CC(=O)[O-].O.O.[Cd+2] | 53.7 µM (active) | inactive
45 | CC1CN1P(=O)(N1CC1C)N1CC1C (stereo not given) | inactive | inactive
46 | C1CCC(C2CCCCC2)CC1 | inactive | inactive
47 | c1ccc(C2CC2)c(OCC2=NCCN2)c1 | inactive | inactive
48 | C[C@H]1O[C@H](OC2[C@@H](O)[C@@H](O)C(O)[C@H](O)[C@H]2O)[C@@H](N)C[C@@H]1N=C(N)C(=O)O (stereo not given in full) | inactive | inactive
49 | O=C(O)C(Cl)(Cl)Br | inactive | inactive
50 | CCN(Cc1ccc(Cl)nc1)/C(=C/[N+](=O)[O-])NC | inactive | inactive
51 | ClCc1cccnc1 | inactive | inactive
52 | CCCCCCn1cc[n+](C)c1 | inactive | inactive
53 | N#CC(CCc1ccc(Cl)cc1)(Cn1cncn1)c1ccccc1 (stereo not given) | inactive | inactive
54 | O=C(CCl)Nc1ccccc1 | inactive | inactive
55 | CCOP(=S)(OCC)SCSCC | inactive | inactive
56 | II | inactive | inactive
57 | O=C(O)c1cc[c]([Hg][Cl])cc1 | inactive | inactive
58 | C=CCc1ccc2c(c1)OCO2 | inactive | inactive
59 | CCOP(=S)(OCC)SCSc1ccc(Cl)cc1 | inactive | inactive
60 | Nc1ccc(Oc2ccc(N)cc2)cc1 | inactive | inactive
